Screen size: about 50,000 compounds; about 800 (1.6%) showed an effect of 50% or more. The list comes from a sample in which strong results are over-represented; it also holds similar structures and randomly drawn compounds.
Target: Bcl-2-like protein 10 (Homo sapiens) (UniProt Q9HD36)
Assay: Phenotype converters, Bcl-B/TR3 peptide binding displacement, primary biochemical FP (AID 1240);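 also: 0% = Bcl-B with tracer peptide and DMSO and 100% = tracer peptide lacking Bcl-B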
Details: GST-Bcl-B / FITC-TR3 peptide fluorescence polarization; stronger effect = higher value; compound at 3.75 mg/L

Bcl-2-like protein 10 (Homo sapiens), sequence (Q9HD36 whole entry, looked up): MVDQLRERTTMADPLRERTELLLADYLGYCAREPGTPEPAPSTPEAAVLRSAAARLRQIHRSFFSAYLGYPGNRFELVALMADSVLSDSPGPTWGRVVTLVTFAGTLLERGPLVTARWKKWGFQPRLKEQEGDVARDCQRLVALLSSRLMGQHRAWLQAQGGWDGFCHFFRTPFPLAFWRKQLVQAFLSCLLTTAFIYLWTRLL

| Compound | displacement [%] |
| --- | --- |
| O=C(NCc1ccccn1)C(=O)Nc1ccccc1F | -20.9 |
| COc1ccc(C)cc1NC(=O)CN(Cc1ccccc1)S(=O)(=O)c1ccc(OC)c(OC)c1 | -46.5 |
| Cc1nc(-c2ccccc2)nc2[nH]ccc(=O)c12 | 11.9 |
| Cc1ccc(C(=O)N2CCC(Cc3ccccc3)CC2)o1 | 6.7 |
| O=C1C(=Cc2ccc(I)o2)C(=O)c2ccccc21 | 37.1 |
| CCCCNc1cc(=O)n(C)c(=O)n1C | 6.5 |
| Cc1ccc2c(c1)C1C=CCC1C(C(=O)O)N2 (configuration not stated) | 142 |
| COc1cc(OC)c(C=Nc2ccccc2C(=O)Nc2ccccc2)cc1Br | -6 |
| Cc1ccc(N2C(=O)NC(=O)/C(=C\c3ccc(N(C)C)c(Br)c3)C2=O)cc1 | 10.1 |
| COC(=O)c1cc(-c2ccc(C)cc2)nc2ccccc12 | 2.1 |
| COc1cc(/C=C2\C=C(c3ccc(C)cc3)OC2=O)ccc1OC(C)=O | 59.2 |
| COc1cc(OC)cc(C(=O)Nc2ccc(-c3nc4cc(C)cc(C)c4o3)cc2)c1 | 55.3 |
| O=C(/C=C/c1ccc(-c2ccccc2[N+](=O)[O-])o1)Nc1ccc(NC(=O)c2ccco2)cc1 | -0.2 |
| C=CCNC(=O)c1ccc(OCc2ccccc2)cc1 | 10.2 |
| COc1cc(C(=O)Nc2nc3ccc4ccccc4c3s2)cc(OC)c1OC | 6.6 |
| COc1ccc(OC)c(N=Cc2c(O)n(-c3ccccc3C)c(=O)[nH]c2=O)c1 | 7.3 |
| CCOC(=O)COc1ccc2cc(-c3nc4ccccc4o3)c(=O)oc2c1 | 8.8 |
| COc1ccc(/C=C\C(=O)C2C(=O)c3ccccc3C2=O)cc1 | 122 |
| O=C1CCCc2oc3ccc(NS(=O)(=O)c4ccccc4)cc3c21 | 2.5 |
| COc1cc(NC(=O)c2ccc(-c3ccc(Cl)cc3)o2)ccc1NC(=O)c1ccco1 | -6.5 |
| C#CCOC(=O)/C(=C/c1ccc(F)cc1)NC(C)=O | -8.4 |
| COc1cc(OC)cc(C(=O)Nc2cccc(-c3nc4ncccc4o3)c2C)c1 | 5.6 |
| C/C(=N\NC(=O)c1cc2ccccc2cc1O)c1ccco1 | 10 |
| O=C(COc1ccc(C=C2C(=O)NC(=O)NC2=O)cc1)NCCc1ccccc1 | 82.5 |
| O=C(/C=C\c1ccc(-c2cc(Cl)ccc2Cl)o1)c1ccccc1 | 24.9 |
| O=C1N/C(=N/N=C\c2ccc(-c3ccc(Cl)cc3)o2)SC1Cc1ccccc1 (configuration not stated) | 17 |

| Compound | displacement [%] |
| --- | --- |
| CCCOc1ccc(Br)cc1/C=C(/C#N)c1nc2ccc(C)cc2[nH]1 | 69.3 |
| COC(=O)c1ccc(NC(=O)c2ccoc2C)cc1 | -2.7 |
| COc1ccccc1N1C(=O)c2cccc3c(N(C)C)ccc(c23)C1=O | 42.1 |
| COc1ccc(C2CC(C(F)(F)F)n3ncc(C(=O)Nc4ccc(F)cc4F)c3N2)cc1OC (configuration not stated) | -1.7 |
| CN(C)CCCNC(=O)c1ccc2sc3cc(=O)c(N)cc-3nc2c1 | 44.6 |
| O=[N+]([O-])c1c(NC2CC2)ncnc1NC1CC1 | 10.9 |
| Cc1ccccc1NC(=O)c1cc2ccccc2c(/C=N/n2cnnc2)c1O | 109 |
| Cc1cc2nc3s/c(=C/c4ccc5c(c4)OCO5)c(=O)n3c2cc1C | -11.4 |
| COc1ccc(C2=N/C(=C/c3ccccc3F)C(=O)N2c2ccccc2)cc1 | 125 |
| COc1cccc(/C=c2/sc3nc4ccccc4n3c2=O)c1 | 92.4 |
| COc1cc(/C=C(/C#N)c2nc3ccccc3[nH]2)c([N+](=O)[O-])cc1OCCC(C)C | 69.6 |
| COc1ccc(N2C(=O)/C(=C/c3ccc(-c4ccc(C(=O)O)cc4)o3)C(=O)NC2=S)cc1 | -28.2 |
| Cc1ccc(N2CCCCC2)c2c1C(=O)c1ccccc1C2=O | 1.1 |
| O=C(NCCCn1ccnc1)c1ccccc1Br | -8.7 |
| Cn1c(/C=C/c2ccc([N+](=O)[O-])cc2)nc2ccccc2c1=O | 2.9 |
| CN1C(N)=NC(=O)C12COC(c1cccnc1)OC2 (configuration not stated) | 7.8 |
| CCN(Cc1ccccc1)S(=O)(=O)c1ccc(NC(C)=O)cc1 | 19.2 |
| CCOC(=O)c1c(NC(=O)c2ccc(Cl)cc2)sc(C(=O)Nc2ccccc2OCC)c1C | 3.5 |
| COc1ccc(C2NC(=O)NC(C)=C2C(=O)Nc2cccc(Cl)c2)cc1 (configuration not stated) | 11.4 |
| Cc1nc(C)c(/C(O)=C/c2nc3ccccc3[nH]c2=O)s1 | 61.6 |
| Cc1cc(C)c(C(=O)/C(=C/c2ccc(I)cc2)c2ccccc2)c(=O)[nH]1 | -1.1 |
| COc1cccc(OCCOc2c(Cl)cc(/C=c3\sc4nc5ccccc5n4c3=O)cc2OC)c1 | 92.6 |
| O=C(Nc1ccc2oc(-c3ccc(Cl)cc3Cl)nc2c1)c1ccc2c(c1)OCCO2 | 2.1 |
| Cc1cc(C=C2C(=O)NC(=O)NC2=O)c(C)n1-c1ccc(F)cc1 | 4.7 |
| Cc1ccc2nsnc2c1NC(=O)c1ccc(-c2cccc(Cl)c2)o1 | 1.4 |
| Cc1ccc(OCCNc2cc(Cl)ccc2[N+](=O)[O-])cc1C | 0.6 |

| Compound | displacement [%] |
| --- | --- |
| COc1ccc(/C=C/C(=O)Nc2ccc(Br)cc2C(=O)c2cc(OC)c(OC)c(OC)c2)cc1OC | 1.6 |
| CC(NC(=O)COc1ccc(/C=N/NS(=O)(=O)c2ccccc2)cc1)c1ccccc1 (configuration not stated) | 4 |
| C=CCN1C(=O)/C(=C\c2ccc(-c3ccc(F)cc3)o2)C(=O)NC1=S | -3.3 |
| O=C1c2ccccc2NC(c2ccc(-c3ccccc3[N+](=O)[O-])o2)N1c1ccccc1 (configuration not stated) | 16.8 |
| Cc1cc(N2C(=O)NC(=O)/C(=C\c3ccc(N4CCOCC4)o3)C2=O)ccc1Br | -33.9 |
| COc1ccc(N2C(=O)NC(=O)/C(=C/c3ccc(-c4ccc(F)cc4)o3)C2=O)cc1 | 100 |
| COC(=O)c1c(NC(=O)c2ccco2)sc2c1CCC(C)C2 (configuration not stated) | 0.1 |
| O=C(COc1ccccc1[N+](=O)[O-])Nc1ccc(-c2nc3ccccc3o2)cc1 | -1.3 |
| CCOc1ccc(-c2nc(Cc3ccccc3OC)no2)cc1 | -6.4 |
| COC(=O)c1sccc1NC(=O)/C=C/c1ccc([N+](=O)[O-])cc1 | 5.4 |
| Cc1ccc(CNC(=O)C(C)Oc2ccc(Cl)cc2Cl)cc1 (configuration not stated) | -12.1 |
| CCOc1ccc(-c2csc(/C(C#N)=C/c3ccco3)n2)cc1 | -6 |
| Cc1ccc(-c2csc(/C(C#N)=C\c3ccc(C)s3)n2)cc1 | -2.9 |
| COc1cc(C=C2C(=O)N(C)C(=O)N(C)C2=O)ccc1OCCOc1ccc([N+](=O)[O-])cc1 | 26.1 |
| O=c1[nH]c(=O)n(-c2cccc(Cl)c2)c(O)c1C=NCCCn1ccnc1 | 142 |
| COc1cc(/C=N/NC(=O)CSCc2ccc([N+](=O)[O-])cc2)cc(OC)c1OC | 1.6 |
| C/C(=N\NC(=O)c1ccccn1)c1ccc(F)cc1 | -18.6 |
| Cc1cccc(OCC(=O)O/N=C(\N)c2cccc(C)c2)c1 | -9.8 |
| CC(=O)OC1CC(C)(C)N([O])C(C)(C)C1 | 5.8 |
| CC(Oc1ccccc1)C(=O)N1CCC(Cc2ccccc2)CC1 (configuration not stated) | 3.1 |
| Cc1cc(C)c2oc(-c3cccc(NC(=O)COc4ccccc4[N+](=O)[O-])c3)nc2c1 | -24.2 |
| CC(=O)c1cc(F)c(N2CCN(C(=O)c3ccccc3Br)CC2)cc1C | -5.4 |
| O=C1CS/C(=N/N=C/c2ccc(-c3ccc([N+](=O)[O-])cc3)o2)N1 | 41.1 |
| NC(=O)c1ccccc1NC(=O)c1ccc(I)cc1 | 7.7 |
| Cc1c(O)ccc2c3c(c(=O)oc12)CCC3 | 12.3 |

— PubChem BioAssay AID1240 (Sanford-Burnham Center for Chemical Genomics, 2008)
